# Most compounds without a hit are left out; they make up all but 6.2% or so of the library.
# MARV entry inh – qHTS for inhibitors of binding or entry into cells for Marburg Virus. actives 1.8% (n = 300,000). Potency, µM (series often up to 37.8 µM), inactives show at the top dose activity change, negative = inhibition, hits mostly inhibitors. Marburg virus pseudotyped entry inhibition, cell reporter; calls by dose curve; tested in HEK293 cells; note: potency is the fitted concentration of half-maximal effect
# FMDV inh – High Throughput Screening for Foot and Mouth Disease Virus Antivirals; actives 1.2% (n = 410,000); AID 1159524, 2015; Potency, µM (titrated, usually from 57.9 µM), inactives show top-dose activity change, negative = inhibition, actives largely listed as inhibitors; FMDV antiviral cell-based qHTS; calls by dose curve; tested in HEK293T cells; note: read-out not given here; potency is the fitted concentration of half-maximal effect; nearly all actives have a fitted effect of over 45% in size
# LASV entry inh – qHTS for Inhibitors of binding or entry into cells for Lassa Virus | Lassa virus pseudotype entry inhibition, cell reporter | Potency, µM (top dose mostly 37.9 µM), inactives show at the highest dose activity change, negative = inhibition, most hits filed as inhibitors | actives 1.2% (n = 300,000) | AID 540256, 2011; calls by dose curve; tested in HEK293 cells; note: potency is the fitted concentration of half-maximal effect; nearly all actives have a fitted effect of over 50% in size
# HCMV antiviral – qHTS Assay for inhibitors of the human cytomegalovirus (HCMV). HFF cells, HCMV-luciferase reporter, 72 h; hits give low values. activity change, negative = inhibition, % at 57.5 µM. actives 4.5% (n = 410,000). AID 1259415, 2018; in the data active = activity change below about -60%; inconclusive = no clear call, values can overlap the other calls; inactive = above about -39%
#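 After 16 h attachment at 37C, HFF cells received test compound and HCMV-luciferase (1 PFU/cell); reporter luminescence read 72 h later, data normalized against buffer-only and known inhibitor Salinomycin.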
# Starred values were filed as active, the others as inactive; ? = inconclusive; · = no result shown; ! = a repeat was not active; [ ] = dose if it differs, or a comment. % is set by controls: 0 for no effect and ±100 for the full control effect.
SMILES,MARV entry inh,FMDV inh,LASV entry inh,HCMV antiviral
COc1ccc(Nc2nccc3[nH]c(-c4cccc(F)c4)cc23)cc1OC,·,·,·,-36
Oc1ccccc1Oc1c(F)c(F)nc(N2CCCC2)c1F,?,5%,4.6µM*,-13
CCN(CC)c1ccc(/C=N/NC(=O)c2nnn(-c3nonc3N)c2C(C)C)c(O)c1,2.5µM*,0%,?,-102*
CCN(CC)Cc1ccc(NC(=O)c2sc3cc(Cl)ccc3c2Cl)cc1,?,?,?,-104*
O=C(C1CCOCC1)N1CC(=O)N2[C@@H](CO)[C@H](c3ccc(Br)cc3)[C@@H]2C1,·,·,·,-2
COc1cc(/C=N/NC(=O)c2cc(-c3cccc(OC(C)C)c3)nc3ccccc23)ccc1O,3.5µM*,-25%,3.5µM*,-61*
Cn1c(=NC(=O)CS(=O)(=O)c2ccccc2)sc2ccccc21,-14%,39%,4%,-16
Fc1ccc(-c2ncn(C3CCNCC3)c2-c2ccnc(Oc3ccc(Oc4ccccc4)cc3)n2)cc1,·,·,13µM*,·
COc1ccc2c(C(=O)CCl)c[nH]c2c1,·,35µM*,·,-101*
CCOc1ccccc1NC(=O)C(C)n1nnc2sc3c(c2c1=O)CCCC3 (stereo not given),11%[46.1 µM],0%,16%[46.1 µM],-2
Cc1cc(Cl)ccc1OCC(=O)N1CCOc2ccc(CN3C[C@@H](C)O[C@@H](C)C3)cc2C1,·,-20%,·,·
O=c1n(-c2ccccc2)c(=O)n2n1CC[C@@H]1C(=NOC[C@@H](O)COCc3ccco3)[C@H]3O[C@H]3[C@@H](O)[C@H]12,-23%[14.2 µM],·,·,·
NC(=S)NN=C(Cc1ccccc1)Cc1ccccc1,?,?,?,-70*
Cc1ccc(NS(=O)(=O)c2cc([N+](=O)[O-])ccc2NNC(=S)Nc2cccc(Cl)c2)c(C)c1,?,-8%,?,·
CCOC(=O)N1C(=O)[C@@](CC)(c2ccccc2)N1C(=O)OCC,·,35µM*,·,-10
Cc1ccccc1NC(=O)Nc1nc(C2CCC(=O)N2)cs1 (stereo not given),·,-25%,·,3
CSCCC(NS(=O)(=O)c1ccc(Cl)cc1)C(=O)OCC(=O)c1c(C)[nH]c2ccccc12 (stereo not given),12µM*,35µM*,?,39
CCCCCCCCCC(=O)NC(CN1CCOCC1)[C@H](O)c1ccccc1 (stereo not given in full),16µM*,·,?,·
O=C(Cc1ccccc1)NN=Cc1ccccc1,2%,19%,12%[46.1 µM],-1
Cc1ccc(NC(=O)C2CCCN(S(=O)(=O)c3cccc4nsnc34)C2)cc1C (stereo not given),-20%[46.1 µM],?,10%[46.1 µM],-12
CCc1ccc(/C=C2\SC(=S)N(CCCC(=O)N(CCO)c3ccccc3)C2=O)cc1,·,?,·,-98*
Cc1ccccc1/C=N/Nc1nc2ccccc2[nH]1,-27%[46.1 µM],20%,?,-10
CN(N=Cc1ccc([N+](=O)[O-])cc1)c1ccccn1,·,34%,·,-70*
COc1cc(OC)cc(C(=O)OCC(=O)Nc2cccc(S(=O)(=O)NC3=NCCCCC3)c2)c1,?,22µM*,18%,-18
CCCOC(=O)c1cccc(NC(=O)CSc2nnc3cc(C)c4ccccc4n23)c1,2%[46.1 µM],31%,13%[46.1 µM],-39
SMILES,MARV entry inh,FMDV inh,LASV entry inh,HCMV antiviral
CN(C)CCCNc1ncnc2scc(-c3ccccc3)c12,?,-12%,-9%,-10
COc1cc(=O)n2c(c1C(=O)N(C)Cc1nonc1C)CCN(C(=O)c1ccc(C)c(C)c1)CC2,·,22%,·,·
COc1ccc(-c2ccc3c(c2)N(C(C)C)C(=O)COC3)cc1,·,·,·,-8
COc1ccc2c(c1)CCc1c(C(=O)Nc3c(C)nn(Cc4ccccc4Cl)c3C)noc1-2,?,-3%,-19%[46.1 µM],?
COC(=O)C1(C)C2CC(C)C(c3ccccc32)N1C(=O)C(F)(F)F (stereo not given),-9%[14.2 µM],·,?,·
CCOc1ccc(C(=O)NCc2ccc3c(c2)CCN3C(=O)c2ccccc2)cc1,·,-24%,18%[46.1 µM],-32
CC(NC(=O)CN1C(=O)NC2(CCCCCC2)C1=O)c1ccccc1 (stereo not given),?,10%,7%,-61*
COc1ccc(Nc2ncnc3sccc23)cc1OC,11%[46.1 µM],25%,19%[46.1 µM],0
Cc1oc2cc3oc(=O)c(CC(=O)N4CCCCC4)c(C)c3cc2c1C,4%[46.1 µM],23%,-2%[46.1 µM],-71*
COc1ccc(-c2ccc3c(c2)S(=O)(=O)c2cccc(C(=O)NCc4ccccc4Cl)c2C3=O)cc1OC,·,5%,·,-1
CCCCOc1ccccc1C(=O)Nc1nonc1-c1ccccc1,1%[46.1 µM],-29%,3%[46.1 µM],-99*
CCOC(=O)C1CCN(C(=O)c2cnn(-c3ccc(F)cc3)c2-n2cccc2)CC1,·,-4%,3%[46.1 µM],-9
Oc1ccccc1C1SC(c2ccccc2O)SC(c2ccccc2O)S1 (stereo not given),?,-20%,?,-34
COc1cc(C(=O)NC(=S)N(C)Cc2ccccc2)cc(OC)c1OC,9%[46.1 µM],-22%,-25%,-28
COc1cccc(-c2nnc3n2N=C(c2cc(OC)ccc2OC)CS3)c1,?,-8%,?,-62*
O=C(CCCc1nc2ccccc2s1)Nc1nccs1,?,11%,-2%,154
CCCS(=O)(=O)NC(=O)C1(C)CCN(C(=O)c2ccccc2OC)C1 (stereo not given),·,2%,·,22
CC1=NNC(=O)/C1=C\c1cn(-c2ccccc2)nc1-c1ccc(F)cc1,8.9µM*,11µM*,?,·
c1ccc2c(CSc3ncnc4nc[nH]c34)cccc2c1,-12%[46.1 µM],?,?,-69*
CCc1cccc(C)c1NC(=O)C(CC)n1nc(C)c2c(C)n(-c3ccccc3)nc2c1=O (stereo not given),·,12%,18%[46.1 µM],-2
CC(C)(C)c1cc(C=C(C#N)C#N)cc(C(C)(C)C)c1O,2.1µM*,4µM*!,0.41µM*,-100*
Cc1cccc(-n2ncc3c(N4CCCC(C)C4)ncnc32)c1 (stereo not given),·,25µM*,-22%[46.1 µM],-35
COc1cc(C(=O)N2CCC(N3CCN(C)CC3)CC2)ccc1Nc1ncc2c(n1)N(C)c1ccccc1C(=O)N2C,·,·,·,-73*
COc1ccc(CCNc2ncnc3c2c(-c2ccccc2)cn3-c2ccc(F)cc2)cc1OC,·,?,?,-38
COc1ccc(S(=O)(=O)NCc2nc(N3CCCC3)c3cccc(C)c3n2)cc1OC,·,-5%,·,·
SMILES,MARV entry inh,FMDV inh,LASV entry inh,HCMV antiviral
COc1cc(NC(=O)N2CCc3nc(NCc4cccc(Oc5ccccc5)c4)ncc3C2)cc(OC)c1OC,·,?,·,-92*
CCCCC[C@H](O)/C=C/C1C(=O)C=C[C@H]1C/C=C\CCCC(=O)OC (stereo not given in full),·,25µM*,·,-110*
CCc1ccccc1N=C1S/C(=C/c2ccccc2OCC(=O)N2CCOCC2)C(=O)N1C,-29%,?,15µM*,-39
O=[N+]([O-])c1cc(Cl)cc2c1nc(NCCO)c1ccccc12,?,-7%,-9%[46.1 µM],-95*
CC1(C(=O)NCc2ccc3c(c2)OCO3)CCN1C(=O)C1(c2ccc(Cl)cc2)CC1 (stereo not given),·,-4%,·,-23
Cc1oc(-c2ccccc2F)nc1CS(=O)(=O)CC(=O)N1CCN(c2ccc(Cl)cc2)CC1,-27%[46.1 µM],16µM*,?,-83*
